The panel holds about 83,000 compounds, 20% with a hit somewhere; the sample as a whole holds those more often.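 Percent growth is the endpoint: 0 to 100 indicates growth inhibition (40 means 60% inhibition), 0 means no net growth, and negative values indicate cell death.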 Unmarked numbers belong to inactive results. Active and inactive are the calls of the source.
test system: NCI/ADR-RES ovarian; test: NCI-60 one-dose screen, 48 h (100 = growth as untreated, 0 = no growth, -100 = all killed); settings: 10 µM unless noted
Experimental: Growth inhibition of the NCI/ADR-RES human […] tumor cell line is measured as a screen for anti-cancer activity. Cells are grown in 96 well plates and exposed to the test compound for 48 hours. Compounds are tested at a single concentration, which is 10^-5 M for most compounds. The reported endpoint is percent growth (GI% or GIPRCNT), where numbers from 0 - 100% represent growth inhibition, and numbers from -100% - 0 represent cell death. For example, a value of 40 represents 60% growth inhibition. A value of 0 means no net growth occurred over the course of the experiment. A value of -40 indicates 40% of cells at the beginning of the experiment died by the end of the experiment. A value of -100 means all cells are dead at the end of the experiment.
NCI-60 Human Tumor Cell Lines Screen was performed using the standard one-dose NCI protocol, which is described in more detail at https://dtp.cancer.gov/discovery_development/nci-60/default.htm.
Compounds with GIPRCNT values below 10 were considered active. Activity score was based on GIPRCNT using the following formula: […]
Score is 0 for GIPRCNT values of 100 or above, 50 for GIPRCNT values of 0, and 100 for GIPRCNT values of -100.

| Compound | growth |
| --- | --- |
| CC(=O)O[C@H]1C(=O)[C@@]2(C)[C@H]([C@H](OC(=O)c3ccccc3)[C@]3(O)C[C@H](OC(=O)[C@H](OC(=O)OCC4COC(C)(C)O4)[C@@H](NC(=O)c4ccccc4)c4ccccc4)C(C)=C1C3(C)C)[C@]1(OC(C)=O)CO[C@@H]1C[C@@H]2O (stereo not given in full) | 91.4% |
| Cc1c(O)c(CN(CCCl)CCCl)cc(CN(CCCl)CCCl)c1O | 103% |
| CCn1c2ccccc2c2cc(C(=O)c3ccc(C)c4ccccc34)ccc21 | 6.35% (active) |
| COc1cccc2c1c(C(=O)C(=O)Nc1ccn[nH]1)cn2Cc1ccc(F)cc1 | 109% |
| C#C[C@]1(OC(=O)CCCCCC)CC[C@H]2[C@@H]3CCC4=CC(=O)CC[C@@H]4[C@H]3CC[C@@]21C | 40.3% |
| CCCCCCCOC(C(=O)OCCN(CC)CC)(c1ccccc1)c1ccccc1 | 97.8% |
| Clc1cccc(NCOOC2(OOCNc3cccc(Cl)c3)CCCCC2)c1 | 36.8% |
| N#CCCNc1ccccc1 | 108% |
| CCn1cnc2c(Nc3cccc(Cl)c3)nc(N[C@@H]3CCCC[C@@H]3N)nc21 | 11% |
| CC(C)(C)N1CC1C#N (stereo not given) | 106% |
| CC12CCC3C(C=CC4=C(N)C(=O)CCC43C)C1CCC2=O (stereo not given) | 68.7% |
| C[Se]C(=O)c1ccccc1OC(C)=O | 35% |
| O=C1NC(=O)C(=Cc2cccn2CCCCCn2c3ccccc3c(=O)c3ccccc32)C(=O)N1 | 99.5% |
| CCOC(=O)CCN(C)C1=Nc2ccc(Cl)cc2C(c2ccccc2)=[N+]([O-])C1 | 104% |
| CN1CCC(c2c[nH]c3ccccc23)C1 (stereo not given) | 94.5% |
| C/C1=C/C(=O)O[C@@H]2C[C@@H](CC[C@H](C)/C=C\C=C\CC1)O[C@@](O)([C@@H]1CSC(=O)N1CO)C2 | 47.6% |
| CCCCCCCCC(CO)NCCc1ccccc1 (stereo not given) | 112% |
| O=C1C=C(N2C3C4CCC(C4)C32)C(=O)C=C1c1ccccc1 (stereo not given) | 99.4% |
| COc1ccc(O)c(CNC(=O)CN2CCCC2=O)c1 | 97.8% |
| Cc1ccc(Nc2nc3c(s2)C2=CC[C@@H]4[C@H](CC[C@]5(C)C(=O)CC[C@@H]45)[C@@]2(C)CC3)cc1 | 57.2% |

| Compound | growth |
| --- | --- |
| OCCNC(Cc1ccccc1)c1ccc2c(c1)OCO2 (stereo not given) | 102% |
| C[C@]12C[C@@H](CO)[C@H](O)C[C@@H]1CC[C@@H]1[C@@H]2CC[C@]2(C)[C@@H](O)CC[C@@H]12 | 99.6% |
| Fc1ccc2c(c1)c(-c1nc(-c3c[nH]c4ncccc34)cs1)cn2CCCCN1CCCCC1 | -64.1% (active) |
| Cc1ccc(S(=O)(=O)C(Cl)(Cl)Cl)cc1 | 89.1% |
| ClC1=C(Cl)C(Cl)(C2(Cl)C(Cl)=C(Cl)C(Cl)=C2Cl)C(Cl)=C1Cl | 4.66% (active) |
| CS(=O)(=O)CCN1CC2CCCC(C2)C1 | 105% |
| COc1cccc(C=NC(Cc2cnc[nH]2)C(=O)O)c1O (stereo not given) | 98.4% |
| CC(C)(NC(=O)O[C@@H]1CN2CCC1CC2)c1csc(-c2ccc(F)cc2)n1 | 96.8% |
| CCCCCCCCCCCCCCCCCCOc1ccccc1COP(=O)(O)OOCC[N+](C)(C)C | 88.5% |
| O=[N+]([O-])c1cc(I)cc([N+](=O)[O-])c1 | 96.6% |
| COC1=CC(=O)O[C@@H](/C=C/c2ccc3c(c2)OCO3)C1 | 95.7% |
| COC(=O)[C@@H](C)C[C@H](Cc1ccccc1)NC(=O)c1nc([C@@H](C[C@H](C(C)C)N(C)C(=O)[C@@H](NC(=O)[C@H]2CCCN2C)C(C)C)OC(C)=O)sc1C | 4.35% (active) |
| O=C(CCCCCCC(=O)Nc1ccc(N(CCCl)CCCl)cc1)NO | 64.6% |
| CN(C)C(=O)Oc1ccccc1 | 98.2% |
| COc1ccc(C(=O)c2sc3nc4c(cc3c2N)N2CCC4CC2)cc1OC | 79.4% |
| Cn1cc(C2=C(c3cn(C4CCN(Cc5ccccn5)CC4)c4ccccc34)C(=O)NC2=O)c2ccccc21 | 84.4% |
| O=C1C2CCC1C(N1CCCC1)CC2 (stereo not given) | 102% |
| ClCCN(CCCl)Cc1ccc(Nc2ccnc3cc(Cl)ccc23)cc1 | 71.3% |
| CCN1C(=O)C(=C/C=C/c2ccccc2)C(=O)N(CC)C1=O | 78.6% |
| NC(=O)C(Br)c1ccccc1 (stereo not given) | 105% |
